# Marburg entry: qHTS for Inhibitors of binding or entry into cells for Marburg Virus | Marburg virus pseudotype entry/binding inhibition, cell-based | Potency, µM (doses to about 49.2 µM), most hits filed as inhibitors | 6.5% of 18,000 active | AID 720532, 2013
# LASV entry inh: qHTS for Inhibitors of binding or entry into cells for Lassa Virus. Potency, µM (doses to about 49.2 µM), most hits filed as inhibitors. 4.1% of 18,000 active. Lassa virus pseudotyped entry inhibition, cell-based qHTS
# A number is an active result; – = inactive; ? = inconclusive; · = no result shown; ! = a repeat was not active; [ ] = another dose, or the depositor's remark. In the library only some 8.6% were active in any assay of this set; here they are far more common. Calls come from the whole dose curve; tested in HEK293 cells.
SMILES,Marburg entry,LASV entry inh
CCCN(C/C=C/I)C1CCc2cccc(O)c2C1 (centres undefined),?,–
OC(C#CCN1CCCC1)(c1ccccc1)c1ccccc1,–,–
CC[C@@H](C(=O)[C@@H](C)[C@@H](O)[C@H](C)CCc1ccc(C)c(O)c1C(=O)O)C1O[C@](CC)(C2CC[C@](O)(CC)[C@H](C)O2)C[C@@H]1C (some centres undefined),?,7.08µM
CN(C)c1ccc(/C=C2\C(=O)Nc3ccccc32)cc1,–,14µM
CC(C)CC1C(=O)N2CCCC2C2(O)O[C@@](NC(=O)C3C=C4c5cccc6[nH]c(Br)c(c56)CC4N(C)C3)(C(C)C)C(=O)N12 (some centres undefined),10µM,?
O=c1[nH]cnc2c1ncn2C1OC(CO)C(O)C1O (centres undefined),–,–
COc1ccc(-c2nc3cc(C)ccc3cc2CN(C(=O)c2cccs2)C2CC2)cc1OC,–,?
N#CC(C#N)=Cc1ccc(O)c(O)c1,–,–
CCC12C=C(C=Cc3ccccc3)C(CC)(C1)C(c1ccccc1)CC2=O (centres undefined),–[8.59 µM],–[8.59 µM]
COc1cc(CCN2C(=O)NC(c3ccccc3)C(C(C)=O)=C2C)cc(OC)c1OC (centres undefined),–[8.59 µM],–[8.59 µM]
CC(=O)C1=C(C)C[C@@]2(CC1)C(=O)[C@H](Cc1ccccc1)N(Cc1ccccc1)S2(=O)=O,–,–
CCCN(CCC)C1CCc2cccc(O)c2C1 (centres undefined),22µM,32µM
COc1cc(CC(=O)OCC2=C[C@H]3[C@@H]4C(C)(C)[C@]4(OC(C)=O)[C@H](OC(=O)Cc4ccccc4)[C@@H](C)[C@]3(O)[C@@H]3C=C(C)C(=O)[C@@]3(O)C2)ccc1O,?,12.6µM
Oc1cc2c(cc1O)C1c3ccc(O)c(O)c3OCC1(O)C2 (centres undefined),3.98µM,?
CCOC(=O)C1=C(N)Oc2ccc(Br)cc2[C@@H]1[C@@H](C#N)C(=O)OCC,–,20µM
NC1(C(=O)O)CC(C(=O)O)C1 (centres undefined),–,–
COC(=O)C1=C(C)N(Cc2ccccc2)C(=NCc2cc(OC)c(OC)c(OC)c2)NC1c1cccc(F)c1 (centres undefined),–[8.59 µM],·
COC(=O)C1C2CC(C)C(c3ccccc32)N1C(=O)C(F)(F)F (centres undefined),?,–[8.59 µM]
COc1ccc2c3c([nH]c2c1)[C@@H]1C[C@@H]2[C@@H](C[C@H](O)[C@H](OC)[C@H]2C(=O)O)CN1CC3,–,–
COC(=O)C1=C(C)NC(C)=C(C(=O)O[C@H]2CCN(Cc3ccccc3)C2)[C@H]1c1cccc([N+](=O)[O-])c1,22.4µM,?
C[C@@H]1C=CCC(=O)N[C@@H](c2cccc(Br)c2)[C@H](C)C=CCC(=O)N[C@@H]1c1cccc(Br)c1,?,–[8.59 µM]
CC(C)C[C@H]1COc2c(Cl)cccc2S(=O)(=O)N1Cc1cccc(F)c1,–,–
CNc1cc(OC)c(C(=O)N[C@H]2CCN(Cc3ccccc3)[C@H]2C)cc1Cl,18µM,?
O=C(C=Cc1cccc([N+](=O)[O-])c1)c1ccccc1,–[8.59 µM],·
CC(C)=CCN1CC[C@]2(C)c3cc(O)ccc3C[C@H]1[C@H]2C,?,–
SMILES,Marburg entry,LASV entry inh
C[C@@H](NS(=O)(=O)c1ccc(Br)cc1F)[C@H](O)c1ccccc1,–,–
CCn1c(-c2nonc2N)nc2c(C#CC(C)(C)O)nc(OCC(N)c3ccccc3)cc21 (centres undefined),3.15µM,·
Cc1nnc2n1-c1sc(CCC(=O)N3CCOCC3)cc1C(c1ccccc1Cl)=NC2,–,–
CCCCCN=c1ccn(Cc2ccccc2)c2ccccc12,14µM,20µM
COC(=O)C1=C(C)NC(C)=C(C(=O)NCCCN2CCC(c3ccccc3)(c3ccccc3)CC2)C1c1ccc([N+](=O)[O-])cc1 (centres undefined),3.16µM,?
CCCCCC(=O)N1C[C@H](n2cc(-c3ccc(F)cc3)nn2)[C@@H](O)C[C@H]1c1ccc(C)cc1,–,–
Cn1cc(C(=O)C(=O)N[C@H]2CN3CCC2CC3)c2ccccc21,28.2µM!,?
CCCCC[C@H](O)C/C=C1/C(=O)C=C[C@@H]1C/C=C\CCCC(=O)O,–,?
COC(=O)[C@H]1[C@@H](c2ccccc2)NC(=O)N(Cc2ccccc2)[C@@H]1C,?,–[8.59 µM]
O=C(OCc1cn([C@@H]2C[C@H](c3ccccc3)N(CC3CCCCC3)C[C@@H]2O)nn1)c1ccccc1,–,–
COc1ccc([C@]23Cc4ccccc4[C@H](O2)C2=C(CC(C)(C)CC2=O)O3)cc1,–[8.59 µM],–[8.59 µM]
CCCCCCCC=CC1=CC2(C)CC1(C)C(CCCCCCC)CC2=O (centres undefined),?,–[8.59 µM]
CCN(CC)C(=O)N[C@H]1C[C@@H]2c3cccc4[nH]cc(c34)C[C@H]2N(C)C1,–,–
CC(=O)OC1CC(OC(C)=O)[C@]2(C)C(CC(OC(C)=O)[C@]3(C)C2CC[C@@]2(C)C(c4ccoc4)C[C@H]4O[C@]432)C1(C)C (some centres undefined),–,–
CN(C)CC/C=C1/c2ccccc2COc2ccccc21,?,–
COC(=O)[C@@]1(C=C2c3ccc(OC)cc3[C@@H](OC)[C@@H]2C)[C@@H]2C=CC[C@@H]21,–[8.59 µM],–[8.59 µM]
